Among the data in ChEMBL document CHEMBL1157539, “Thousands of chemical starting points for antimalarial lead identification” (Nature, 2010) are Inhibition values, retold here.

Common to all, as to format: functional
The subject of experiment [1] is Plasmodium falciparum. Put plainly: GSK_TCMDC: Inhibition of Plasmodium falciparum 3D7 in whole red blood cells, using parasite LDH activity as an index of growth. Test compounds present at 2uM.
Experiment [2] has as its system Plasmodium falciparum. Kind of experiment: GSK_TCMDC: Inhibition of Plasmodium falciparum Dd2 in whole red blood cells, using parasite LDH activity as an index of growth. Test compounds present at 2uM.
For the next experiment, the system named is HepG2. Kind of experiment: GSK_TCMDC: Percent inhibition of human HepG2 cell line. Test compounds present at 10uM.

Take `Fc1ccc2[nH]c(-c3cccc(-c4ccc(CN5CCC(CCN6CCCCC6)CC5)cc4)c3)nc2c1.O=C(O)C(F)(F)F`: the Inhibition with Plasmodium falciparum [1] was found to be 100%; in the experiment with Plasmodium falciparum [2] it was 100%; in the experiment on HepG2 it was 91%.

Regarding `CNCCNCc1ccc(-c2ccc(-c3nc4cccc(C)c4[nH]3)s2)cc1.O=C(O)C(F)(F)F`, the figures for the Inhibition with Plasmodium falciparum [1], in the experiment with Plasmodium falciparum [2] and in the experiment with HepG2 were 97%, 26% and 16%, respectively.

In the case of `CCN(c1ccc(F)cc1)S(=O)(=O)c1cc(Br)cc2c1N(C(=O)C1CC1)CC2`, the results for the Inhibition in the experiment with Plasmodium falciparum [1], in the experiment with Plasmodium falciparum [2] and with HepG2 were 88%, 79% and 0%, respectively.

`Cc1cc(=NN=Cc2ccccc2F)c2ccccc2[nH]1`: the Inhibition in the experiment with Plasmodium falciparum [1] amounted to 100%; with Plasmodium falciparum [2] it was 81%; with HepG2 it was 14%.

Turning to `CCCN(CC1CC1)c1ncc(-c2ccccc2CNCc2ccccc2O)cn1`, the results for the Inhibition in the experiment on Plasmodium falciparum [1], with Plasmodium falciparum [2] and in the experiment with HepG2 were 100%, 98% and 4%, respectively.

As for `Cc1cc(C(=O)Nc2ccc3c(c2)CCN3C2CCN(Cc3cc(F)cc(F)c3F)C2)no1` (stereo not drawn), the Inhibition with Plasmodium falciparum [1] was found to be 95%; in the experiment on Plasmodium falciparum [2], 96%; with HepG2, 0%.

For `COc1cc(C(=O)NCc2nn(CCN3CCC(N4CCCC4)CC3)cc2-c2ccc(Cl)c(Cl)c2)cc(OC)c1OC`, the Inhibition with Plasmodium falciparum [1] is reported as 97%; in the experiment on Plasmodium falciparum [2] it was 0%; in the experiment on HepG2 it was 16%.

On to `Cc1cc(N(C)CCCN(C)C)nc(Nc2ccc(Br)cc2)n1`, for which the Inhibition worked out at 100% with Plasmodium falciparum [1], 84% in the experiment on Plasmodium falciparum [2] and 4% in the experiment on HepG2.

As to `COc1ccc(C=NN=c2cc(C)[nH]c3ccccc23)c2ccccc12`, the Inhibition in the experiment on Plasmodium falciparum [1] is listed as 99%; in the experiment on Plasmodium falciparum [2] it was 69%; in the experiment with HepG2 it was 26%.

As for `Cl.Oc1ccccc1Nc1nc(NCc2ccco2)c2ccccc2n1`, the Inhibition in the experiment on Plasmodium falciparum [1] is 99%; with Plasmodium falciparum [2], 71%; in the experiment with HepG2 it was 0%.

In the case of `CNC(=O)c1cnc(Nc2ccc(OCC(O)CN(C)C)cc2)nc1Nc1cccc([N+](=O)[O-])c1.O=C(O)C(F)(F)F` (stereo not drawn), the values for the Inhibition in the experiment with Plasmodium falciparum [1], in the experiment on Plasmodium falciparum [2] and in the experiment with HepG2 were 100%, 94% and 52%, respectively.

For the molecule `Cc1ccccc1NC(=O)NC1CCN(CCCCCNC(=O)/C=C/c2ccc(Cl)c(Cl)c2)CC1`, the Inhibition in the experiment on Plasmodium falciparum [1] was determined as 100%; with Plasmodium falciparum [2], 20%; in the experiment on HepG2, 13%.

`N=C(N)Nc1nc(-c2ccc(NCc3ccc(CNc4cccc(-c5csc(NC(=N)N)n5)c4)cc3)cc2)cs1`: the Inhibition in the experiment on Plasmodium falciparum [1] was found to be 100%; in the experiment with Plasmodium falciparum [2], 99%; in the experiment on HepG2, 11%.

In the case of `Cl.N=C(N)c1ccc(C=CC(=O)NCC(O)CNC(=O)C=Cc2ccc(C(=N)N)cc2)cc1` (stereo not drawn), the Inhibition with Plasmodium falciparum [1] is given as 90%; in the experiment with Plasmodium falciparum [2], 80%; in the experiment on HepG2, 0%.

Take `O=C1O[C@H](c2ccccc2)[C@H](c2ccccc2)N(C(=O)OCc2ccccc2)[C@H]1Cc1ccccc1C1CCCC1`: the Inhibition in the experiment on Plasmodium falciparum [1] was found to be 97%; in the experiment on Plasmodium falciparum [2], 0%; in the experiment on HepG2 it was 56%.

With `C(=NN=c1cc(-c2ccccc2)[nH]c2ccccc12)c1cccnc1`, the Inhibition with Plasmodium falciparum [1] is 87%; in the experiment on Plasmodium falciparum [2] it was 13%; in the experiment on HepG2 it was 23%.

Take `Nc1ncc(-c2ccc(NC(=O)Nc3cc(C(F)(F)F)ccc3F)cc2)c(N)n1.O=C(O)C(F)(F)F`: the Inhibition is 99% in the experiment on Plasmodium falciparum [1], 21% with Plasmodium falciparum [2] and 96% with HepG2.

Consider `CCn1c(-c2nonc2N)nc2c(Cl)ncc(O[C@H](CCN)c3ccccc3F)c21.Cl`, for which the values for the Inhibition with Plasmodium falciparum [1], with Plasmodium falciparum [2] and with HepG2 were 96%, 88% and 15%, respectively.

For the molecule `CC(C)CCN1CCCN(Cc2ccc(C(=O)Nc3ccc(C(C)(C)C)cc3)cc2)CC1.O=C(O)C(F)(F)F`, the Inhibition was found to be 92% in the experiment on Plasmodium falciparum [1], 12% with Plasmodium falciparum [2] and 49% in the experiment on HepG2.

With `Cc1cc(N2CCCCC2)nc2ccc(NC(=O)c3cccc([N+](=O)[O-])c3)cc12`, the Inhibition in the experiment with Plasmodium falciparum [1] is given as 95%; in the experiment on Plasmodium falciparum [2], 99%; in the experiment on HepG2, 9%.

As to `CN1CCN(CCCSc2ccc3c(c2)ncn3-c2cc(OCc3ccccc3C(F)(F)F)c(C(N)=O)s2)CC1.O=CO`, the Inhibition with Plasmodium falciparum [1] was determined as 100%; in the experiment with Plasmodium falciparum [2], 86%; in the experiment on HepG2 it was 28%.

Turning to `O=C(N[C@@H](CC1CCCCC1)C(=O)NC1CC1)c1ccc(O)c(-c2cccc(C(F)(F)F)c2)c1`, the Inhibition amounted to 99% in the experiment on Plasmodium falciparum [1], 47% in the experiment with Plasmodium falciparum [2] and 0% in the experiment with HepG2.

Turning to `Nc1ccc2[nH]cc(C3CCN(CC4CCN(C(=O)/C=C/c5ccc(Cl)c(Cl)c5)CC4)CC3)c2n1`, the Inhibition is 99% in the experiment on Plasmodium falciparum [1], 97% in the experiment on Plasmodium falciparum [2] and 53% in the experiment on HepG2.

Turning to `Cl.O=C(O[C@H]1CN[C@H](C#Cc2cc3c(Nc4ccc(OCc5cccc(F)c5)c(Cl)c4)ncnc3s2)C1)N1CCCC1`, the values for the Inhibition in the experiment on Plasmodium falciparum [1], in the experiment with Plasmodium falciparum [2] and in the experiment on HepG2 were 99%, 67% and 11%, respectively.

Consider `Cl.Nc1ncc(-c2ccccc2)cc1-c1nc2cc(Cl)c(F)cc2[nH]1`, for which the values for the Inhibition in the experiment with Plasmodium falciparum [1], with Plasmodium falciparum [2] and in the experiment on HepG2 were 100%, 91% and 37%, respectively.

In the case of `CCCCCCCC1CCN(C[C@H](O)c2ccnc3ccc(OC)cc23)CC1.O=C(O)C(=O)O`, the Inhibition was determined as 94% with Plasmodium falciparum [1], 81% in the experiment with Plasmodium falciparum [2] and 23% with HepG2.

For the molecule `Br.CC(C)Oc1ccc(CCCON2C(=N)N=C(N)NC2(C)C)cc1`, the Inhibition was 96% with Plasmodium falciparum [1], 94% in the experiment with Plasmodium falciparum [2] and 66% in the experiment with HepG2.

`NC1CCCN(Cc2cccc(-c3ccc(-c4nc5ccccc5[nH]4)s3)c2)C1.O=C(O)C(F)(F)F` (stereo not drawn): the Inhibition with Plasmodium falciparum [1] was 98%; with Plasmodium falciparum [2], 88%; in the experiment with HepG2, 21%.

With `CCCCNc1nc(NCCCC)c2c(C)c(Cc3ccccc3)c(NCCCC)nc2n1.Cl`, the Inhibition in the experiment with Plasmodium falciparum [1] is given as 95%; with Plasmodium falciparum [2], 84%; with HepG2, 69%.

For the molecule `COC(=O)c1cccc(C#CCCOCCCCCCNC[C@H](O)c2cc(Cl)c(N)c(Cl)c2)c1`, the Inhibition turned out to be 97% in the experiment on Plasmodium falciparum [1], 88% in the experiment with Plasmodium falciparum [2] and 12% in the experiment with HepG2.

On to `CCn1c(-c2nonc2N)nc2cnc(Oc3cccc(NC(=O)c4ccc(OCCN(C(C)C)C(C)C)cc4)c3)cc21`, for which the results for the Inhibition in the experiment on Plasmodium falciparum [1], with Plasmodium falciparum [2] and in the experiment on HepG2 were 97%, 10% and 63%, respectively.
